Here are results for 40 compounds from PubChem BioAssay (NCATS).

Values without a mark were called inactive. A call without a number means that no potency is given here. Calls of active or inactive are those of the source. Calls follow the shape of the dose curve; as a rule, active = well fitted inhibition curve with a large enough effect; inconclusive = small, poorly fitted or top-dose-only effect; inactive = flat fitted curve, though single readings scatter. Where a SMILES comes first, the peptide text is derived from it. [ ]: non-standard residue; d: D form. PhLac = O=C(O)[CH](O)Cc1ccccc1; NMeV = CN[CH](C(=O)O)C(C)C

In this experiment the test system is Nanoluciferase (engineered Oplophorus gracilirostris luciferase). The experiment can be described thus: Primary Nanoluciferase (NLuc) qHTS assay for identification of artifact compounds. (AID 1845222). The conditions noted are these: NLuc-conditioned medium, Nano-Glo luminescence, 5 min; series mostly up to 54.1 µM. In outline: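 Luminescence read-out of secreted NLuc in S16 cell conditioned medium (1:55); compounds tested with 15 min RT preincubation, then Nano-Glo substrate 1:100, 5 min. % inhibition vs no-enzyme and DMSO controls, 4-parameter Hill fit.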
Background: In qHTS, concentration-response curves come from the screen itself.
On to `O=C(O[C@@H]1O[C@H](CO)[C@@H](O)[C@H](O)[C@H]1O)c1c(O)cc(O)cc1/C=C/c1ccccc1`, for which the Potency result is “inactive”. In the case of `C[C@@H]1CC[C@]2(C(=O)O)CC[C@]3(C(=O)O)C(=CCC4[C@@]5(C)CC[C@H](O[C@@H]6O[C@@H](C)[C@H](O[C@@H]7O[C@H](CO)[C@@H](O)[C@H](O)[C@H]7O)[C@@H](O)[C@H]6O)C(C)(C)C5CC[C@]43C)C2[C@H]1C` (stereo not given in full), the Potency result is “inactive”. On the same count and under the same terms, the same measure for `COC1C=C([C@@H]2CC=C3[C@@]4(C)C(CC[C@]32C)[C@@]2(C)C=CC(=O)C(C)(C)C2C[C@H]4OC(C)=O)C(=O)O1` (stereo not given in full): “inactive”. The same measure, in the same setting: then `Cc1cc(Nc2ncc(Cl)c(Nc3ccccc3S(=O)(=O)C(C)C)n2)c(OC(C)C)cc1C1CCNCC1`, with “inactive”. As to `CN1CC[C@@H](NC(=O)Nc2ccc(C#N)cc2)C[C@@H]1c1nc2ccccc2[nH]1`, the Potency entry was “inactive”.

As for `O=C(/C=C/c1ccc(O)cc1)OCC1=C[C@@H](O)[C@@H]2C=CO[C@@H](O[C@@H]3O[C@H](CO)[C@@H](O)[C@H](O)[C@H]3O)[C@H]12`, the Potency entry is “inactive”.

`C1CCN2CC3C[C@@H](CN4CCCC[C@@H]34)[C@H]2C1`: the Potency result is “inactive”. With `C=C1CC[C@@H]2[C@](C)(CO[C@@H]3O[C@H](CO)[C@@H](O)[C@H](O)[C@H]3O)CCC[C@@]2(C)[C@@H]1CCC1=CCOC1=O`, the Potency result was “inactive”. In the case of `CC1(C)NC2N(C1=O)c1ccccc1C2(O)CC(C(=O)O)n1cnc2ccccc2c1=O` (stereo not given), the Potency result is “inactive”. Regarding `C=CC(C)(O)CC/C=C(\C)C(=O)OCC1OC(OC2CCC3(C)C(CCC4(C)C3CC=C3C5CC(C)(C)C(O)CC5(C(=O)O)CCC34C)C2(C)C)C(O)C(OC2OC(CO)C(O)C(OC3OC(CO)C(O)C(OC4OC(COC5OC(CO)C(O)C(O)C5O)C(O)C(O)C4O)C3O)C2O)C1O` (stereo not given), the activity, negative = inhibition is 4.87% [at 11.6 µM]. With `CC(=O)N1CCN(NC(=O)c2ccc(F)cc2)CC1`, the Potency entry was “inactive”. Still for that read-out and setting: then `C=CC1(C)C=C2C(O)CC3C(C)(C(=O)O)CCCC3(C)C2CC1` (stereo not given), with “inactive”; and `CCNC(=O)[C@H]1O[C@H](n2cnc3c(NCC(c4ccccc4)c4ccccc4)nc(C(=O)NCCNC(=O)NC4CCN(c5ccccn5)CC4)nc32)[C@H](O)[C@@H]1O`, with “inactive”. As for `CC(C)C(C(=O)N1CCCC1C(=O)O)N(C)C(=O)C(O)Cc1ccccc1` (stereo not given) (H-[PhLac]-[NMeV]-Pro-OH; configuration not given here), the Potency result is “inactive”. Same read-out and setting: the same measure for `CC(=O)OC1C=C(C(=O)O)C2(CO)CCC(C)C(C)(CCc3ccoc3)C2C1` (stereo not given): “inactive”. With `C/C=C(\C)C(=O)O[C@@H]1CC2[C@@H](CC=C3C[C@@H](O[C@H]4C[C@H](OC)[C@H](O[C@H]5C[C@H](OC)[C@H](O[C@H]6C[C@H](OC)[C@H](O[C@H]7C[C@@H](OC)[C@H](O[C@@H]8O[C@H](CO)[C@@H](O)[C@H](O)[C@H]8O)[C@@H](C)O7)[C@@H](C)O6)[C@@H](C)O5)[C@@H](C)O4)CC[C@@]32C)[C@@]2(O)CC[C@H](C(C)=O)[C@@]12C` (stereo not given in full), the activity, negative = inhibition is 4.8% [at 11.6 µM]. For `CC1(CO)CC2C(O)C(=O)C3(CO)CC3(C)C2C1` (stereo not given), the Potency entry is “inactive”. As for `CCC(C)(O)C(O)C(=O)OCc1ccc(O[C@@H]2O[C@H](CO)[C@@H](O)[C@H](O)[C@H]2O)c(OC)c1` (stereo not given in full), the Potency result was “inactive”. The same measure, in the same setting: then `N#Cc1ccnc(N2C(=O)CC[C@H]2C(=O)N(c2cncc(F)c2)[C@H](C(=O)NC2CC(F)(F)C2)c2ccccc2Cl)c1`, with “inactive”. Same read-out and setting: then `C=C(C)[C@H]1C[C@@H](O)C(=C)CC[C@@H](O)C(=C)[C@@H](O)C1`, with “inactive”; and `C=C1CC[C@@H]2[C@](C)(CC[C@H](O)[C@@]2(C)CCC=C(C)C)[C@@H]1Cc1c[nH]c2ccccc12`, with “inactive”. On the same count and under the same terms, then `Cc1ccc(C(=O)Nc2ccc(Oc3cc4cnn(C)c4cc3-c3cn[nH]c3)c(F)c2)c(=O)n1-c1ccc(F)cc1`, with “inactive”; and `c1ccc(Cc2ncc3c(n2)CCNCC3)cc1`, with “inactive”; and `C[C@@H]1C[C@H]2[C@@H]3CCC4=CC(=O)C=C[C@]4(C)[C@@]3(F)[C@@H](O)C[C@]2(C)[C@@]1(O)C(=O)COP(=O)(O)O`, with “inactive”. In the case of `COC(=O)C1C(CC(C)=O)C=CC(O)C12Oc1cc(C)cc(O)c1C2=O` (stereo not given), the Potency result is “inactive”. On the same count and under the same terms, then `CC1(C)CC[C@]2(C(=O)O)CC[C@]3(C)C(=CCC4[C@@]5(C)CC[C@H](O[C@@H]6O[C@H](C(=O)O)[C@@H](O)[C@H](O)[C@H]6O)C(C)(CO)C5CC[C@]43C)C2C1` (stereo not given in full), with “inactive”. For `CC1CCC2C(C)(C)C(O)CCC2(C)C12Cc1c(O)cc3c(c1O2)C(N)=NC3` (stereo not given), the Potency entry was “inactive”.

`C[C@@H]1CC[C@]2(C)C3(C)CC[C@@]2(OC3=O)[C@@]12C[C@H](c1ccoc1)OC2=O`: the Potency result was “inactive”. On to `COC(=O)C1=COC(OC2OC(CO)C(O)C(O)C2O)C2C1CC(OC(=O)C(O)CC(=O)O)C2C` (stereo not given), for which the Potency entry was “inactive”. For `C=CC1C(O[C@@H]2O[C@H](CO)[C@@H](O)[C@H](O)[C@H]2O)OC=C(C(=O)OC)C1Cc1nccc2c1[nH]c1ccccc12` (stereo not given in full), the Potency entry is “inactive”. Same read-out and setting: then `C=C1C2(CCC(=O)OC2(C)C)CC(OC(=O)/C(C)=C/C)C2(C)C13OC14C(=O)OC(C)(C(=O)C12C(=O)OC4C)C3OC(C)=O` (stereo not given), with “inactive”. `C=C[C@@]1(C)CC(=O)C2[C@](C)(O1)[C@@H](OC(C)=O)[C@@H](O)[C@H]1C(C)(C)CCC[C@]21C` (stereo not given in full): the activity, negative = inhibition is 3.51% [at 11.6 µM]. Consider `C=CC(C)(O)CC/C=C(\C)C(=O)OC1CC2(C(=O)O)CCC3(C)C(=CCC4C5(C)CCC(OC6OC(COC7OCC(O)C(O)C7O)C(O)C(OC7OCC(O)C(O)C7O)C6OC6OC(CO)C(O)C(O)C6OC6OCC(O)C(O)C6O)C(C)(C)C5CCC43C)C2CC1(C)C` (stereo not given), for which the activity, negative = inhibition is 2.64% [at 11.6 µM].

With `COC1=CC(=O)O[C@@H](CCc2ccccc2)[C@@H]1O`, the Potency entry was “inactive”. `C[C@@H]1O[C@@H](O[C@H]2[C@H](OC(=O)C34CCC(C)(C)CC3C3=CCC5C6(C)CC(O)C(O[C@@H]7O[C@H](CO)[C@@H](O)[C@H](O)[C@H]7O)C(C)(C(=O)O)C6CCC5(C)C3(CO)CC4)O[C@H](C)[C@H](O)[C@@H]2O)[C@H](O)[C@H](O)[C@H]1O[C@@H]1OC[C@@H](O)[C@H](O)[C@H]1O` (stereo not given in full): the activity, negative = inhibition is 2.8% [at 11.6 µM]. `C=C1CC23CCC4[C@@](C)(CCC[C@@]4(C)C(=O)O)C2CCC1C3` (stereo not given in full): the Potency entry was “inactive”. Regarding `CC1(C)CC2C3=CCC4C5(C)CCC(OC6OC(CO)C(O)C(OC7OC(CO)C(O)C(OC8OC(CO)C(O)C(OC9OC(COC%10OC(CO)C(O)C(O)C%10O)C(O)C(O)C9O)C8O)C7O)C6O)C(C)(C)C5CCC4(C)C3(C)CCC2(C(=O)O)CC1O` (stereo not given), the activity, negative = inhibition is 0.268% [at 11.6 µM]. Turning to `C=C(C)[C@@H]1CC[C@](C)(O)[C@@H](OC(=O)c2ccccc2)C1`, the Potency result was “inactive”. Consider `COC(=O)C1=CO[C@@H](O[C@@H]2O[C@H](CO[C@@H]3O[C@H](COC(=O)/C=C/c4ccc(O)cc4)[C@@H](O)[C@H](O)[C@H]3O)[C@@H](O)[C@H](O)[C@H]2O)[C@@H]2C(CO)=CC[C@H]12`, for which the Potency entry is “inactive”.

`COc1cc([C@@H]2Oc3c(OC)cc(CCCO)cc3[C@@H]2CO[C@@H]2O[C@H](CO)[C@@H](O)[C@H](O)[C@H]2O)ccc1O`: the Potency result is “inactive”.
